This is a sample that favours compounds with a hit; in the whole collection about 0.85% have one here.
GLS inh: glutaminase GLS (human) inhibition | O94925 | GLS enzymatic activity, qHTS titration | Potency, µM (series often up to 45.5 µM), for the others: at the top dose activity change, negative = inhibition, most hits filed as inhibitors | hit rate 0.21% among 410,000 | AID 624170; also: potency is read from the fitted curve at half-maximal effect; % is scaled to controls: 0 for no effect and ±100 for the full control effect
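Two-point fluorescence kinetic (t0, 30 min RT) for hKGA; glutamate detected via glutamate oxidase–HRP–Amplex Red. Substrate: 1 mM L-glutamine solution; buffer 45 mM KH2PO4, pH 8.2.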
Mm-Cpn inhibitor: blocks the Methanococcus maripaludis chaperonin Mm-Cpn. AID 504842. hit rate 0.031% among 330,000. purified Mm-Cpn ATPase, ADP Transcreener TR-FRET. Potency, µM (doses to about 76.9 µM), for inactives: at the top dose activity, negative = inhibition, hits mostly inhibitors; also: potency is read from the fitted curve at half-maximal effect; % is scaled to controls: 0 for no effect and ±100 for the full control effect; nearly all actives have a fitted effect of over 80% in size
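Purified archaeal Mm-CPN (25nM final) preincubated 10 min at 37degC with compound, then 10uM ATP for 30 min at 37degC; ADP measured by HTRF Transcreener TR-FRET; buffer 30 mM TRIS pH 7.4, 100mM KCl, 5mM MgCl2, 1mM DTT.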
CCT chaperon mod: cytosolic chaperonin activity modulation; activity change, % (concentration not given with the values), hits read low; hit rate 0.3% among 360,000; AID 651819; purified chaperonin ATPase assay, HTRF ADP detection, 30 min; in the data active = activity change below about -30%; also: % is scaled to controls: 0 for no effect and ±100 for the full control effect
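TRiC (40 or 20 nM final, by batch activity) in 30 mM Tris pH 7.4, 100 mM KCl, 5 mM MgCl2, 1 mM DTT was treated with compound at 76 uM single dose, then 10 uM ATP, 30 min at 37 °C. ADP was read by HTRF Transcreener.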
mIDH1 inhibitor: blocks human mutant IDH1 R132H enzyme; O75874; IDH1-R132H enzyme, NADPH consumption, diaphorase/resazurin fluorescence; Potency, µM (titrated, usually from 76.6 µM), without a hit: top-dose activity change, negative = inhibition, most hits filed as inhibitors; hit rate 0.093% among 390,000; also: potency is read from the fitted curve at half-maximal effect; % is scaled to controls: 0 for no effect and ±100 for the full control effect; nearly all actives have a fitted effect of over 65% in size
Target sequence (O75874 whole entry R132H, stated change not applied): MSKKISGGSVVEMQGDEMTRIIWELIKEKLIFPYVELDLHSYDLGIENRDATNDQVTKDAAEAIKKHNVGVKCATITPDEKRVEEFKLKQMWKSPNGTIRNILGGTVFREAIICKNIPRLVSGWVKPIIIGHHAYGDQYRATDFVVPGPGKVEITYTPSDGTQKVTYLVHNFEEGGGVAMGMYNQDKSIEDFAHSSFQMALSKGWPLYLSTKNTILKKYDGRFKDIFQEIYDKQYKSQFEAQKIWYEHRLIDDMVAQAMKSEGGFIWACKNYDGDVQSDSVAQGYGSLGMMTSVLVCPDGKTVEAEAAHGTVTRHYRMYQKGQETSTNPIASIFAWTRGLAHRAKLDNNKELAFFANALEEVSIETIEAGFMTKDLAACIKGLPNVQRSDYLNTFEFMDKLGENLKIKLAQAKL
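IDH1-R132H (0.5 ug/mL) preincubated 30 min with compound, then NADPH (0.016 mM) and alpha-KG (2 mM) added; 80 min at RT, pH 7.5. Remaining NADPH coupled via diaphorase/resazurin to fluorescence (540/590 nm); concentration-response curves normalized to no-enzyme control.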
GRP78 ERSR act: ER stress response induction in glioma | U87-MG GRP78 promoter luciferase reporter, 16 h | Potency, µM, for the others: at the highest dose activation, actives largely listed as activators | hit rate 0.02% among 420,000; also: potency is read from the fitted curve at half-maximal effect; series mostly up to about 76 µM; % of control where 0% means no effect; nearly all actives have a fitted effect of over 35% in size
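Stably transfected U87-MG glioma cells carrying a GRP78-based luciferase sensor; 16 h compound incubation. Luminescence end-point read 10 min after Bright-Glo addition at room temperature.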
pAkt inh: blocks phosphorylation of Akt. Neuro2A IGF-stimulated pAkt S473 HTRF, 20 min; hits give low values. activity change, % for hits at 50 µM. hit rate 0.32% among 360,000. AID 651550; in the data active = activity change below about -80%; inconclusive = mostly about -51% to -80%; also: % is scaled to controls: 0 for no effect and ±100 for the full control effect
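Neuro2A cells (4,500/well, DMEM with 0.5% FBS) were treated with compound at a single 50 µM final concentration, stimulated with 6 nM IGF for 20 min at 37 °C, and lysed. Phospho-Akt Ser473 was read by HTRF as 665/615 ratio ×10^4.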
The depositor's hits bear a star; ! = not confirmed by another sample; [ ] = dose if it differs, or a comment. Unless noted, calls follow the shape of the dose curve; as a rule, active = well fitted curve in the direction sought with a large enough effect; inconclusive = small, poorly fitted or top-dose-only effect, or another doubt; inactive = no such curve, though single readings can be large; an effect the other way counts as inactive or inconclusive.

How did CCCC(=O)Nc1ccccc1NC(C)=O do in these assays?
GLS inh: 4%; Mm-Cpn inhibitor: 2%; CCT chaperon mod: -31*; mIDH1 inhibitor: 15%; GRP78 ERSR act: -2%; pAkt inh: inactive

What do the screens show for `Cc1ccc(OCC(=O)N2CCN(C(=O)CCC3CCCC3)CC2)cc1`?
GLS inh: -2%; Mm-Cpn inhibitor: 0%; CCT chaperon mod: -76*; mIDH1 inhibitor: 3%; GRP78 ERSR act: -2%; pAkt inh: inactive

How did COCCNS(=O)(=O)c1ccc(-c2ccc(Cl)cc2)cc1 do in these assays?
GLS inh: 5%; Mm-Cpn inhibitor: -3%; CCT chaperon mod: -40*; mIDH1 inhibitor: -2%; GRP78 ERSR act: -3%; pAkt inh: inactive

How did O=C(CNC(=O)COc1ccccc1)NCc1cccnc1 do in these assays?
GLS inh: 2%; Mm-Cpn inhibitor: 1%; CCT chaperon mod: -41*; mIDH1 inhibitor: 6%; GRP78 ERSR act: -1%; pAkt inh: inactive

How did COC(=O)CC(NC1CCN(c2nc(C)c3cc4c(cc3n2)CCC4)CC1)C(=O)OC (configuration not stated) do in these assays?
GRP78 ERSR act: -3%

Results for CCS(=O)(=O)N1CCCC(C(=O)NC2CCCCC2C)C1 (configuration not stated) ?
GLS inh: 2%; Mm-Cpn inhibitor: 1%; CCT chaperon mod: -2; mIDH1 inhibitor: -3%; GRP78 ERSR act: -1%; pAkt inh: -110%*

Results for COCCNC(=O)CN(c1ccc(OC)c(OC)c1)S(=O)(=O)c1ccc(C)cc1 ?
GLS inh: -4%; Mm-Cpn inhibitor: -1%; CCT chaperon mod: -7; mIDH1 inhibitor: 0%; GRP78 ERSR act: -2%; pAkt inh: -129%*

What do the screens show for `CCc1nc2cc(C(=O)N(C)CC3CCCN(C)C3)cc(NC(=O)c3ccccc3OC)c2n1C` (configuration not stated)?
GRP78 ERSR act: -5%

Results for COc1cccc(C(=O)N2CCc3c(C(=O)NC(C)c4ccco4)c(OC)cc(=O)n3CC2)c1OC (configuration not stated) ?
GRP78 ERSR act: -3%

What do the screens show for `c1ccc(-c2cnnc(SCc3cn4cccnc4n3)n2)cc1`?
GLS inh: 7%; Mm-Cpn inhibitor: 2%; CCT chaperon mod: -3; mIDH1 inhibitor: 2%; GRP78 ERSR act: -3%; pAkt inh: -112%*

How did CCn1nnnc1SCC(=O)c1ccc2c(c1)OCCO2 do in these assays?
GLS inh: 2%; Mm-Cpn inhibitor: -3%; CCT chaperon mod: -6; mIDH1 inhibitor: 10%; GRP78 ERSR act: 1%; pAkt inh: -104%*

How did O=C(NCc1ccncc1)C12CC3CC(CC(C3)C1)C2 do in these assays?
GLS inh: 0%; Mm-Cpn inhibitor: 1%; CCT chaperon mod: -84*; mIDH1 inhibitor: -1%; GRP78 ERSR act: -5%; pAkt inh: inactive

What do the screens show for `Cc1ccccc1C1(CC(=O)N2CCCC(C)C2)CC(=O)N(Cc2cccnc2)C1=O` (configuration not stated)?
GRP78 ERSR act: 0%

How did Cc1onc(-c2c(Cl)cccc2Cl)c1C(=O)N[C@@H]1C(=O)N2[C@@H]1SC(C)(C)[C@@H]2C(=O)O do in these assays?
GLS inh: 10µM*!; Mm-Cpn inhibitor: 0%; CCT chaperon mod: -1; mIDH1 inhibitor: 27%; GRP78 ERSR act: -3%; pAkt inh: inactive

Results for Cc1ccc(C(=O)[C@H](C)CN2CCCCC2)cc1 ?
GLS inh: 3%; GRP78 ERSR act: -3%

What do the screens show for `O=C(CSc1nc2c(cnn2-c2ccc(F)cc2)c(=O)[nH]1)Nc1ccc(Br)cc1`?
GLS inh: 7.9µM*; mIDH1 inhibitor: 19%; GRP78 ERSR act: -2%

How did COC(=O)[C@@]1(Cc2ccccc2)[C@H]2C(=O)N(C)C(=O)[C@H]2[C@H]2CN=C(SCc3ccc(C)cc3)N21 do in these assays?
GLS inh: 2%; Mm-Cpn inhibitor: -1%; CCT chaperon mod: -60*; mIDH1 inhibitor: 3%[38.3 µM]; GRP78 ERSR act: -4%; pAkt inh: inactive

How did CS(=O)(=O)N(CC(=O)NCCSC1CCCCC1)c1cccc(F)c1 do in these assays?
GLS inh: -4%; Mm-Cpn inhibitor: 0%; CCT chaperon mod: -2; mIDH1 inhibitor: 1%; GRP78 ERSR act: -5%; pAkt inh: inactive

What do the screens show for `COc1cc(S(=O)(=O)NC2CCCCC2)ccc1Cl`?
GLS inh: -12%; Mm-Cpn inhibitor: 0%; CCT chaperon mod: 2; mIDH1 inhibitor: 8%; GRP78 ERSR act: -3%; pAkt inh: -119%*

Results for COc1ccc(NC(=O)CSc2nnc(CCC(=O)O)c(=O)n2N)cc1 ?
GLS inh: -5%; Mm-Cpn inhibitor: -2%; CCT chaperon mod: -56*; mIDH1 inhibitor: -4%; GRP78 ERSR act: -5%; pAkt inh: inactive

What do the screens show for `Cc1cnc(C)c(-c2ccc3c(c2)CC(CNC(=O)Cc2c(C)[nH]c4ccccc24)O3)n1` (configuration not stated)?
GRP78 ERSR act: -4%

How did CCC(c1ccccc1)c1nnc(NC(=O)c2ccco2)s1 (configuration not stated) do in these assays?
GLS inh: 0%; Mm-Cpn inhibitor: -4%; CCT chaperon mod: -1; mIDH1 inhibitor: 0%; GRP78 ERSR act: 0%; pAkt inh: inactive

How did Cc1cc(C)nc(N2CCCC(C(=O)NCCc3ccccc3F)C2)n1 (configuration not stated) do in these assays?
GLS inh: 3%; Mm-Cpn inhibitor: -1%; CCT chaperon mod: 0; mIDH1 inhibitor: 8%; GRP78 ERSR act: -4%; pAkt inh: inactive

How did Cc1cccnc1-c1cccc2c1OC(CNC(=O)/C=C/c1cccs1)C2 (configuration not stated) do in these assays?
GRP78 ERSR act: -2%

How did CCCC1Nc2ccc(C(=O)O)cc2C2C=CCC12 (configuration not stated) do in these assays?
GLS inh: 10µM*; Mm-Cpn inhibitor: -5%; CCT chaperon mod: 1; mIDH1 inhibitor: 3%; GRP78 ERSR act: -4%; pAkt inh: inactive

How did CN(Cc1ccccc1)C(NC(=O)c1ccccc1)C(Cl)(Cl)Cl (configuration not stated) do in these assays?
GLS inh: -4%; Mm-Cpn inhibitor: -2%; CCT chaperon mod: -39*; mIDH1 inhibitor: 3%; GRP78 ERSR act: 1%; pAkt inh: inactive
